Consider 24 molecules from PubChem BioAssay AID1259351 (ICCB-Longwood Screening Facility, Harvard Medical School, 2017).

Some of the results follow. Calls of active or inactive are those of the source.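 How the source made its calls: active means inhibition score at or above a set limit, where the score is 100 minus the three-replicate mean percent of control signal; inactive means the rest.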

The experiment concerns the target Guanine nucleotide-binding protein G(i) subunit alpha-3 (Homo sapiens) (UniProt P08754). The experiment can be described thus: inhibitors of GIV binding to Galpha-i3, confirmation, orthogonal assay for GIV-Galpha-i inhibitor project, biochemical, AlphaScreen, His-GIV, GST-Galphai3 (AID 1259351). To be noted: purified proteins, 90 min, at 100 µM, stronger effect = lower value. Background: In Alpha technology, singlet oxygen from a donor bead excites a nearby acceptor bead.
On to `Cc1nn(-c2ccccc2)c2sc(-c3noc(-c4ccccc4F)n3)cc12`, for which the AlphaScreen counts was 31800 (inactive).

With `Cc1ccc(N2C(=O)/C(=C/c3ccc(OCC(=O)O)c(Br)c3)C(=O)NC2=S)cc1`, the AlphaScreen counts was 6910 (active).

For `COc1ccccc1N1C(=O)/C(=C/c2ccc(Cl)cc2)C=C1c1ccccc1`, the AlphaScreen counts was 45900 (inactive).

`COc1ccc(N=Nc2c(-c3ccc(OC)cc3)[nH]oc2=O)cc1`: the AlphaScreen counts is 54000 (inactive).

`O=C(O)c1cc(NS(=O)(=O)c2ccc3c(c2)CCCC3)cnc1N1CCOCC1`: the AlphaScreen counts was 28400 (inactive).

Consider `COC(=O)Cn1nc2c(-c3nc(-c4ccc(Cl)cc4)no3)cccn2c1=O`, for which the AlphaScreen counts is 27400 (inactive).

Regarding `CC1=NOC(=O)C1C(c1cccc(Br)c1)c1c(C)[nH]n(-c2ccccc2)c1=O` (centres undefined), the AlphaScreen counts is 2770 (active).

For the molecule `CCOC(=O)c1nc2cc(C)c(C)cc2nc1NC1CCCCC1`, the AlphaScreen counts is 38900 (inactive).

As to `N#CC(C#N)=C(C#N)/C=C/n1c2ccccc2c2ccccc21`, the AlphaScreen counts is 4560 (active).

For the molecule `O=C(O)c1c2ccccc2[nH]c2c1oc1cc(=O)ccc12`, the AlphaScreen counts is 19100 (active).

As for `Cn1cccc1/C=C1\C(=O)NC(=S)N(c2ccccc2)C1=O`, the AlphaScreen counts was 799 (active).

`Cc1ccc(NC(=O)c2nc[nH]c2C(=O)N2CCCCC2)c(C(=O)c2ccccc2)c1`: the AlphaScreen counts is 27800 (inactive).

On to `CCOC(=O)C1=C(C)N(c2ccc(OC)cc2)C(=O)/C1=C\c1ccco1`, for which the AlphaScreen counts was 21400 (active).

Regarding `CC(=O)Oc1cccc2c1C(=O)C=CC2=O`, the AlphaScreen counts was 35600 (inactive).

In the case of `COC1=C(N2CCOCC2)C(=O)c2ccccc2C1=O`, the AlphaScreen counts was 29700 (active).

Take `CCC(=O)N1CCc2cc(N3CC(C(=O)N4CCN(C(C)C)CC4)CC3=O)ccc21` (centres undefined): the AlphaScreen counts was 27700 (inactive).

Consider `O=C(O)CCC(C(=O)O)N1C(=O)/C(=C\c2ccco2)SC1=S` (centres undefined), for which the AlphaScreen counts was 2280 (active).

With `N#CSc1cc(SC#N)c(N)nc1N`, the AlphaScreen counts was 24300 (active).

On to `O=C(NN=c1c(=O)c2ccccc2c1=O)c1ccncc1`, for which the AlphaScreen counts is 28200 (inactive).

Turning to `Cc1ccc(C(=O)N2CCc3cc(CNC(=O)c4ccc(Br)cc4)ccc32)cc1`, the AlphaScreen counts is 29400 (inactive).

Consider `CCOc1cc(/C=C2/C(=O)N(c3nn[nH]n3)N=C2C)cc(Cl)c1OCC`, for which the AlphaScreen counts is 1950 (active).

Consider `COc1ccc(Nc2cc(C(=O)NCCCN(C)c3ccccc3)c3ccccc3n2)c(OC)c1`, for which the AlphaScreen counts was 33800 (inactive).

With `COc1ccccc1CNc1ncc2nc(-c3ccccc3)oc2n1`, the AlphaScreen counts was 40200 (inactive).

Turning to `CC(=O)Nc1ccc(Nc2c3c4c(cccc4[nH]c2=O)C(=O)c2ccccc2-3)cc1`, the AlphaScreen counts was 27100 (inactive).
